According to PubChem BioAssay AID1159580 (chemical genetic matrix, 2015):
Hit rate of the full screen: of about 5,500 compounds, about 2,000 (36%) were called active. Roughly 18% stayed inconclusive and do not appear here. Rule as the data show it: active = normalized growth mostly below about 0.91 (no sharp cut-off); inconclusive = no clear call, values can overlap the other calls; inactive = mostly above about 0.92. The list shows a part of the results.

Test: chemical genetic growth profiling, strain panel (AID 1159580);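 also: tested at 20 µM; growth read once vehicle control cultures reached saturation at 30 °C; 1 = growth at the plate median or of vehicle wells; lower values mean less growth of the strain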
Settings: growth OD

Measured: normalized growth

O=C(Cc1cccs1)NC1C(=O)N2C(C(=O)[O-])=C(C[n+]3ccccc3)CSC12 (stereo unspecified)
inactive: S. cerevisiae deletion strains, locus YJR075W, strain HOC1, stronger effect = lower value 1.01 | S. cerevisiae deletion strains, locus YKL009W, strain mrt4, stronger effect = lower value 0.989 | S. cerevisiae deletion strains, locus YKL068W, stronger effect = lower value 1.01 | S. cerevisiae deletion strains, locus YKL085W, strain MDH1 (second series), stronger effect = lower value 1 | S. cerevisiae deletion strains, locus YKL085W, strain MDH1, stronger effect = lower value 1 | S. cerevisiae deletion strains, locus YKL160W, strain elf1, stronger effect = lower value 1 | S. cerevisiae deletion strains, locus YKL190W, strain CNB1, stronger effect = lower value 1.01 | S. cerevisiae deletion strains, locus YKR001C, strain vps1, stronger effect = lower value 0.992 | S. cerevisiae deletion strains, locus YKR026C, strain gcn3, stronger effect = lower value 0.988 | S. cerevisiae deletion strains, locus YKR091W, strain srl3, stronger effect = lower value 0.985 | S. cerevisiae deletion strains, locus YLL001W, strain dnm1, stronger effect = lower value 0.979 | S. cerevisiae deletion strains, locus YLL026W, stronger effect = lower value 0.997 | S. cerevisiae deletion strains, locus YLL041C, strain sdh2, stronger effect = lower value 0.994 | S. cerevisiae deletion strains, locus YLR027C, strain aat2, stronger effect = lower value 0.989 | S. cerevisiae deletion strains, locus YLR039C, strain RIC1, stronger effect = lower value 1.01 | S. cerevisiae deletion strains, locus YLR058C, strain SHM2, stronger effect = lower value 0.99 | S. cerevisiae deletion strains, locus YLR102C, strain apc9, stronger effect = lower value 0.997 | S. cerevisiae deletion strains, locus YLR221C, strain rsa3, stronger effect = lower value 0.99 | S. cerevisiae deletion strains, locus YLR258W, strain gsy2, stronger effect = lower value 0.986 | S. cerevisiae deletion strains, locus YLR262C, strain YPT6 (second series), stronger effect = lower value 0.973 | S. cerevisiae deletion strains, locus YLR262C, strain YPT6, stronger effect = lower value 1.03 | S. cerevisiae deletion strains, locus YLR268W, strain sec22, stronger effect = lower value 0.979 | S. cerevisiae deletion strains, locus YLR320W, strain mms22, stronger effect = lower value 0.979 | S. cerevisiae deletion strains, locus YLR330W, strain CHS5, stronger effect = lower value 1.01 | S. cerevisiae deletion strains, locus YLR342W, strain FKS1 (second series), stronger effect = lower value 0.956 | S. cerevisiae deletion strains, locus YLR342W, strain FKS1, stronger effect = lower value 0.986 | S. cerevisiae deletion strains, locus YLR357W, strain rsc2, stronger effect = lower value 0.937 | S. cerevisiae deletion strains, locus YLR370C, strain arc18, stronger effect = lower value 0.989 | S. cerevisiae deletion strains, locus YLR371W, strain rom2, stronger effect = lower value 0.985 | S. cerevisiae deletion strains, locus YLR384C, strain iki3, stronger effect = lower value 0.974 | S. cerevisiae deletion strains, locus YLR418C, strain cdc73, stronger effect = lower value 0.949 | S. cerevisiae deletion strains, locus YML016C, strain PPZ1, stronger effect = lower value 0.999 | S. cerevisiae deletion strains, locus YML032C, strain rad52, stronger effect = lower value 0.973 | S. cerevisiae deletion strains, locus YML120C, strain ndi1, stronger effect = lower value 1 | S. cerevisiae deletion strains, locus YML124C, strain tub3, stronger effect = lower value 0.999 | S. cerevisiae deletion strains, locus YMR058W, strain fet3, stronger effect = lower value 0.984 | S. cerevisiae deletion strains, locus YMR078C, strain ctf18, stronger effect = lower value 0.999 | S. cerevisiae deletion strains, locus YMR125W, strain sto1, stronger effect = lower value 0.983 | S. cerevisiae deletion strains, locus YMR129W, stronger effect = lower value 1 | S. cerevisiae deletion strains, locus YMR205C, strain PFK2, stronger effect = lower value 0.978 | S. cerevisiae deletion strains, locus YMR223W, strain ubp8, stronger effect = lower value 0.982 | S. cerevisiae deletion strains, locus YMR231W, strain pep5, stronger effect = lower value 0.991 | S. cerevisiae deletion strains, locus YMR307W, strain GAS1, stronger effect = lower value 0.997 | S. cerevisiae deletion strains, locus YNL067W, strain RPL9B, stronger effect = lower value 1.02 | S. cerevisiae deletion strains, locus YNL071W, strain lat1, stronger effect = lower value 0.999 | S. cerevisiae deletion strains, locus YNL128W, strain TEP1, stronger effect = lower value 1.01 | S. cerevisiae deletion strains, locus YNL153C, strain GIM3, stronger effect = lower value 1.03 | S. cerevisiae deletion strains, locus YNL209W, strain ssb2, stronger effect = lower value 0.984 | S. cerevisiae deletion strains, locus YNL233W, strain BNI4, stronger effect = lower value 1.02 | S. cerevisiae deletion strains, locus YNL248C, strain rpa49, stronger effect = lower value 0.985 | S. cerevisiae deletion strains, locus YNL250W, strain rad50, stronger effect = lower value 0.972 | S. cerevisiae deletion strains, locus YNL271C, strain bni1, stronger effect = lower value 0.992 | S. cerevisiae deletion strains, locus YNL298W, strain CLA4, stronger effect = lower value 0.986 | S. cerevisiae deletion strains, locus YNL307C, strain MCK1, stronger effect = lower value 0.991 | S. cerevisiae deletion strains, locus YNL322C, strain KRE1 (second series), stronger effect = lower value 0.985 | S. cerevisiae deletion strains, locus YNL322C, strain KRE1, stronger effect = lower value 1 | S. cerevisiae deletion strains, locus YNR049C, strain mso1, stronger effect = lower value 0.975 | S. cerevisiae deletion strains, locus YNR052C, strain pop2, stronger effect = lower value 0.989 | S. cerevisiae deletion strains, locus YOL006C, strain TOP1, stronger effect = lower value 1.02 | S. cerevisiae deletion strains, locus YOL012C, strain htz1 0.724 | S. cerevisiae deletion strains, locus YOL147C, strain pex11, stronger effect = lower value 0.992 | S. cerevisiae deletion strains, locus YOR001W, strain rrp6, stronger effect = lower value 0.988 | S. cerevisiae deletion strains, locus YOR061W, strain CKA2, stronger effect = lower value 1 | S. cerevisiae deletion strains, locus YOR069W, strain VPS5, stronger effect = lower value 1 | S. cerevisiae deletion strains, locus YOR070C, strain gyp1, stronger effect = lower value 0.974 | S. cerevisiae deletion strains, locus YOR080W, strain dia2, stronger effect = lower value 0.971 | S. cerevisiae deletion strains, locus YOR083W, strain WHI5, stronger effect = lower value 0.974 | S. cerevisiae deletion strains, locus YOR106W, strain vam3, stronger effect = lower value 0.973 | S. cerevisiae deletion strains, locus YOR136W, strain idh2, stronger effect = lower value 0.998 | S. cerevisiae deletion strains, locus YOR144C, strain elg1, stronger effect = lower value 0.997 | S. cerevisiae deletion strains, locus YOR184W, strain ser1, stronger effect = lower value 0.983 | S. cerevisiae deletion strains, locus YOR265W, strain rbl2, stronger effect = lower value 1 | S. cerevisiae deletion strains, locus YOR270C, strain vph1, stronger effect = lower value 0.942 | S. cerevisiae deletion strains, locus YOR290C, strain snf2, stronger effect = lower value 0.991 | S. cerevisiae deletion strains, locus YOR316C, strain cot1, stronger effect = lower value 0.994 | S. cerevisiae deletion strains, locus YPL051W, strain arl3, stronger effect = lower value 0.983 | S. cerevisiae deletion strains, locus YPL055C, strain LGE1, stronger effect = lower value 1.03 | S. cerevisiae deletion strains, locus YPL078C, strain atp4, stronger effect = lower value 0.988 | S. cerevisiae deletion strains, locus YPL106C, strain sse1, stronger effect = lower value 0.939 | S. cerevisiae deletion strains, locus YPL240C, strain hsp82, stronger effect = lower value 0.992 | S. cerevisiae deletion strains, locus YPR119W, strain clb2, stronger effect = lower value 0.997 | S. cerevisiae deletion strains, locus YPR141C, strain kar3, stronger effect = lower value 1.01 | S. cerevisiae deletion strains, locus YPR163C, strain tif3, stronger effect = lower value 0.997 | S. cerevisiae deletion strains, locus YPR167C, strain met16, stronger effect = lower value 0.988 | S. cerevisiae deletion strains, strain wtn01, stronger effect = lower value 0.978 | S. cerevisiae strains, strain wild type, stronger effect = lower value 0.998
